Over roughly 16,000 sequences, “Z-score” has its median near -0.37; the highest 2% begin near 3.1. This is one part of a sample in which the highest values are shown more often than they occur.
These sequences were tested on RBM10 RRM1-ZnF-RRM2 (GST-tagged construct) (assay: RNAcompete 7-mer binding Z-score; higher = stronger binding preference).
Method: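 RNAcompete: 20 pmol GST-tagged RBM10 RNA-binding constructs were incubated with a designed RNA pool of about 241,000 sequences up to 41 nt (1.5 nmol) on glutathione beads for 30 min at 4 °C and washed. Bound RNAs were identified by microarray hybridisation. Each RNA 7-mer is scored by a one-sided Z-score of its enrichment, computed over probes that contain the 7-mer within longer pool sequences.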

Sequence | RNAcompete 7-mer binding Z-score
CAAUAGG | 1.3
GAUGAGU | 1.01
AUCUUGG | -0.311
UCAGGGG | 1.46
UGAGGGA | 4.05
ACCAGUC | -0.602
GUUAGGG | 3.65
CAUAAGG | 0.548
GAGGGCG | 2.81
UAUCUAC | -0.548
GAGGUGA | 2.6
GAGGGAU | 3.31
GGUAUGA | 1.89
GCUUUAA | -0.726
UUGAGCA | -0.165
CGCAUUC | -0.723
CCCCAAU | -0.755
AAGGGGG | 3.91
AGGAUAA | 1.21
GCCAUCG | -0.646
GCGGUGG | 3.01
AGGUGGU | 2.19
ACUCACG | -0.708
UAAGUCA | -0.0816
UGAGGCU | 0.315

Sequence | RNAcompete 7-mer binding Z-score
UUGGGUC | 1.03
AUGAGGU | 1.83
UGUGGAA | 1.47
CGCACCC | -0.748
UCUAACC | -0.737
UGUAAAG | 0.257
AUGGGAC | 2.47
CUUCUCA | -0.981
CAAGGGA | 2.5
CUAUCGA | -0.781
AGGGAUC | 1.32
AGAUAGG | 2.87
CUGCCAG | -0.606
CUCCGUC | -0.894
GAGGGAG | 3.04
UGGAAAG | 2.78
UGGAAGG | 3.68
CGAAGCC | -0.449
GUGGUGC | 1.68
UCCAUUU | -0.872
ACGUGGG | 2.48
UAAGGGC | 1.51
GAGGAAU | 1.71
GGGCAGA | 2.25
AUGACUA | -0.347

Sequence | RNAcompete 7-mer binding Z-score
UUAGCUC | -0.781
UUUGAGU | -0.213
UGUGUGG | 1.79
GUCGCGU | -0.0124
AGGGUGA | 4.25
AGGGCUA | 1.17
GAGGUGU | 2.31
AUUCGGA | 0.243
UAGGGUU | 3.14
GGGGGUA | 3.52
CGGAAAG | 1.91
CCCCUCG | -0.573
GCAGCCC | -0.497
CCCUCUU | -0.89
AGUGUGG | 2.64
GUUAUCU | -0.395
UUGGUGG | 2.09
AAUAGGC | 0.924
CGGGAAG | 2.07
AUGAGGG | 4.32
AUAGGGG | 4.15
CUCAACA | -0.704
GGAGGCU | 1.29
UAGGCGG | 1.79
UGGUGGG | 4.04

Sequence | RNAcompete 7-mer binding Z-score
CAUGGGG | 2.51
UAAGGGA | 3.09
CGCCGAA | -0.646
GGAGGUU | 2.23
UGUGGUG | 1.57
CUGGGGC | 0.956
GGGCGGA | 3.09
AUGCAUC | -0.362
AGAGGGC | 1.02
GGAUGGU | 3.73
CUUUUGA | -0.755
GUGGAGG | 4.09
GUAAGGC | 2.12
GUCGAGG | 1.9
GGGGAGU | 2.86
AUAAGGU | 1.74
CUGAUAA | -0.566
CGAGGCG | 1.5
UUCCUGA | -0.763
GUAAAGU | 0.396
UGGCUUU | -0.464
CGAACUC | -0.719
GGGGUUA | 3.07
CCGAUCU | -0.938
UUCCAGA | -0.519

Sequence | RNAcompete 7-mer binding Z-score
AAUAUAC | -0.26
GUAUGGG | 4.06
CACAAUU | -0.577
ACGUUUC | -0.912
UCGGAGU | 0.257
CAUUCUA | -0.821
AACUUUA | -0.679
GGUGGAA | 3.71
UCUGUGG | 0.199
GAAUGGA | 3.56
CGAGGCU | 0.217
UACACAU | -0.5
AUGUAAC | -0.147
GGCAAGG | 3.47
ACCAGGU | 0.399
UUAGUAA | -0.355
GCUCUCA | -0.526
UGCUCCC | -0.821
CUAAGGA | 0.286
CUUUCCG | -0.777
AAUGGAG | 3.01
AAAGCUC | -0.53
AAGGGCC | 1.53
GGUGUGG | 3.86
UAGGAGA | 1.78

Sequence | RNAcompete 7-mer binding Z-score
AAUGGAA | 3.27
UAUGGGG | 3.19
UGACACA | -0.315
GGAAAAA | 1.95
CGAGCGU | 0.166
GGAGGUG | 3.64
AAGUUGC | -0.293
CGGGUAA | 1.81
CGCAACU | -0.825
CAGUGGG | 2.93
AAUAGGU | 1.27
ACGGCGG | 1.11
GGGUACA | 3.39
UGUAGGA | 1.9
UCGAGGG | 1.93
GGCUUCA | -0.428
GUUGCAU | -0.227
AAGUGUC | -0.322
CGACGGG | 2.14
UGGAACG | 1.92
AGAAAGG | 4.73
UGCCACU | -0.741
UUGGAAU | 0.57
UCGUGGG | 2.23
CCAUUGG | -0.53

Sequence | RNAcompete 7-mer binding Z-score
AGCAGGG | 3.39
UGGGUGA | 3.5
AUCUGAA | -0.643
CAAAGGG | 2.78
AGGAGUG | 2.8
GCAGGGU | 3.35
ACACAUG | -0.0962
AUUAAUA | -0.544
GGAGAGA | 1.26
AGGGUGC | 2.43
GUAAGGA | 3.28
AAGGGUC | 2.01
AAAGGGU | 4.71
CCACGAA | -0.544
UCGCGUU | -0.602
AGUGGAC | 1.44
UCGGGAG | 1.18
GUAGAGG | 4.02
UCGGGUC | 0.512
UCGUUCA | -0.508
AGUAAGG | 3.47
CAAGGGG | 3.03
GCACGGU | 0.519
GCUCGAC | -0.53
UUAGAGG | 1.24

Sequence | RNAcompete 7-mer binding Z-score
UGGAAGU | 1.6
ACGGUAC | 0.472
UAGAAGG | 3.2
UGGGGGA | 3.33
GGGGUUC | 1.83
UGGGUAA | 2.38
CACUGAG | -0.209
AGGAGGA | 2.22
AAACUUU | -0.752
GAGCGGA | 3.55
GGGGAUC | 2.27
CGGGGGA | 2.53
AGUAGGA | 3.08
GAGCGAC | 0.177
GAAGGGU | 4.15
CGCAAAC | -0.588
CAAGGAG | 2.31
AAGGACA | 3.12
CUAGAUU | -0.661
AUGGAGU | 2.24
UUUCGAU | -0.664
AGGGUUA | 3.86
GGGCAGG | 3.39
UUGCUGA | -0.486
AGGGGGU | 3.03

Sequence | RNAcompete 7-mer binding Z-score
AAGAAGU | 0.818
UGGGGAU | 3.05
UAGUCCA | -0.683
CUGUCCU | -0.817
GACUUCA | -0.672
AGGGAGG | 3.18
CGGUAAG | 1.52
GUUGCCU | -0.613
UUCCGGG | 0.341
CUGUGUA | -0.417
GCUGGGA | 1.69
CGGUAAA | 0.352
UGGUAGG | 3.16
CGGAAAA | 0.854
ACGACGA | -0.384
GGACGGG | 4.18
UGGAGGA | 2.95
UGCAGGG | 2.53
UCUUAGC | -0.817
AGCUUCG | -0.795
UAUGGGU | 2.81
GCUGCGG | 1.05
GGGAAAA | 3.43
CGGCACA | 0.133
UGAGGGG | 3.5

Sequence | RNAcompete 7-mer binding Z-score
GUCAGGG | 1.81
GGGUGAC | 2.92
GAGAUGU | 0.392
GGGUGGA | 4.54
UCGGGGU | 1.76
GAAUGGG | 4.77
UUACUGC | -0.799
CGGAUAU | 0.348
UCAUGGG | 1.19
AACCUAA | -0.734
CGGAGGG | 2.92
CGGGUGA | 2.55
GGGGUGC | 2.58
UGAGCCC | -0.435
AAGGGGU | 4.33
AAUGGCG | 2.02
AACAUGC | -0.435
UUGGGUG | 3.43
CGGUAGG | 2.15
GAUACUG | -0.118
GAGGGGA | 3.29
AGGUUGU | 0.691
UCAUUCU | -0.752
AGGGAAU | 3.2
AAAGGAC | 2.6

Sequence | RNAcompete 7-mer binding Z-score
GUGGAGC | 2.47
UUGAGGA | 1.04
AGGGUCU | 0.559
GGCCGUA | 0.0786
CACCAUC | -0.734
GAUGGGC | 2.09
UAGAGGU | 1.68
GGGGUGU | 3.53
GGAUAGG | 4.1
CCGUUAA | -0.77
UGAGCGG | 2.06
GCGGGGU | 3.77
ACGAGGG | 3.71
UAGGGCU | 1.3
CUCCUAU | -0.956
CUUCCUU | -0.759
CAGGUAG | 2.68
UGGGGUC | 2.62
UAGGGAG | 3.15
CGGGAUG | 2.31
GGGGAGG | 3.33
GAGGGAA | 3.6
AUAAGGA | 2.16
GCGUGGG | 3.66
AAGGGGC | 3.1

Sequence | RNAcompete 7-mer binding Z-score
GGUGAGG | 4.3
GGGUAUG | 3.69
AAGGGAC | 3.43
GGAUAGC | 2.07
CCAGGGU | 1.18
GGACGGC | 1.05
GAAGGAA | 4.54
AGUGGGA | 4.3
UUUCACU | -0.704
GGAUGGA | 3.36
AGAUGGA | 2.92
ACGGGAA | 2.76
CAUAGGG | 2.13
CGGGUGC | 1.94
GAAUAGG | 3.18
GAUUGCC | -0.672
AACAGUG | 0.654
GAUAUGA | 0.643
GGAAUGU | 1.58
GGGUGGC | 2.45
ACGAGGU | 1.36
CGAUUAA | -0.493
GGGCGAA | 2.68
CUGGCGG | 0.541
GGGUAGG | 4.42

Sequence | RNAcompete 7-mer binding Z-score
UUGGGUA | 1.95
UAGGGAC | 2.24
UGGUGGC | 1.72
GAAGGGA | 4.75
GGAACGG | 4.03
ACUAACG | -0.409
AGAGUGG | 2.77
UGGUGAU | 0.727
AGGCGUA | 0.716
GCUGGGG | 2.46
AGGGAAG | 4.36
UAGGUAA | 1.96
UAACGCU | -0.646
CUGGGCG | 1.05
AACGGGG | 3.65
GAGCGGU | 1.51
GAAGUGU | 1.09
CGAGAGG | 1.46
GGGCGGU | 2.58
UCAGUCA | -0.493
GUGGGUC | 2.4
AGGGGUG | 3.14
GGGAACG | 3.86
UAUGGAG | 1.68
UUGGGCG | 2.45

Sequence | RNAcompete 7-mer binding Z-score
GAAGGCU | 0.581
UCCUGAC | -0.788
GAGUGUU | 0.432
AUAGGGC | 2.14
UACCCCG | -0.551
AAGGAGU | 3.12
CGAGGUA | 1.8
CUUCCAU | -0.799
AGCAACG | 0.359
UAGAAGU | 0.319
CCGCUAG | -0.588
CGGGGUC | 1.9
AUAGAGA | 0.501
ACGGGUA | 2.22
AACUCGU | -0.861
GUUAACU | -0.398
GCGGGUU | 2.54
GAUCGCU | -0.697
UUGGGGU | 2.84
UAGCGGA | 1.01
AGGAAUG | 2.07
UGAGGGC | 2.22
GGGGAGA | 2.53
AAGGUUU | 2.37
GAAGGAG | 4.52

Sequence | RNAcompete 7-mer binding Z-score
CGUCACU | -0.515
UGGUGGA | 2.74
CGUUUGC | -0.766
AUGGGUU | 2.86
CGGGUCC | 0.723
CGUAAUC | -0.511
AACGGGA | 3.38
GGGAGCC | 0.891
GGUGGAU | 2.46
UGGGGAG | 3.37
AAGGAGA | 3.18
UGGGUAU | 2.2
CGGGGUA | 3.42
CGGUAGU | 0.37
AGGUUUC | 0.184
CUCACAG | -0.351
UAAUAGG | 0.742
